Screen size: about 310,000 compounds; about 14,000 (4.5%) showed an effect of 50% or more. Effects have a minus sign here. This excerpt belongs to a sample that is enriched for strong results.
The compounds below were run against human ether-à-go-go-related gene (hERG) potassium channel (human, UniProt Q12809) (assay: primary screen, population patch clamp on CHO cells stably expressing hERG; higher = less effect of the substance).
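Note: peak tail current of the secondary pulse compared with the same well before compound.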

human ether-à-go-go-related gene (hERG) potassium channel, sequence (Q12809 whole entry, looked up): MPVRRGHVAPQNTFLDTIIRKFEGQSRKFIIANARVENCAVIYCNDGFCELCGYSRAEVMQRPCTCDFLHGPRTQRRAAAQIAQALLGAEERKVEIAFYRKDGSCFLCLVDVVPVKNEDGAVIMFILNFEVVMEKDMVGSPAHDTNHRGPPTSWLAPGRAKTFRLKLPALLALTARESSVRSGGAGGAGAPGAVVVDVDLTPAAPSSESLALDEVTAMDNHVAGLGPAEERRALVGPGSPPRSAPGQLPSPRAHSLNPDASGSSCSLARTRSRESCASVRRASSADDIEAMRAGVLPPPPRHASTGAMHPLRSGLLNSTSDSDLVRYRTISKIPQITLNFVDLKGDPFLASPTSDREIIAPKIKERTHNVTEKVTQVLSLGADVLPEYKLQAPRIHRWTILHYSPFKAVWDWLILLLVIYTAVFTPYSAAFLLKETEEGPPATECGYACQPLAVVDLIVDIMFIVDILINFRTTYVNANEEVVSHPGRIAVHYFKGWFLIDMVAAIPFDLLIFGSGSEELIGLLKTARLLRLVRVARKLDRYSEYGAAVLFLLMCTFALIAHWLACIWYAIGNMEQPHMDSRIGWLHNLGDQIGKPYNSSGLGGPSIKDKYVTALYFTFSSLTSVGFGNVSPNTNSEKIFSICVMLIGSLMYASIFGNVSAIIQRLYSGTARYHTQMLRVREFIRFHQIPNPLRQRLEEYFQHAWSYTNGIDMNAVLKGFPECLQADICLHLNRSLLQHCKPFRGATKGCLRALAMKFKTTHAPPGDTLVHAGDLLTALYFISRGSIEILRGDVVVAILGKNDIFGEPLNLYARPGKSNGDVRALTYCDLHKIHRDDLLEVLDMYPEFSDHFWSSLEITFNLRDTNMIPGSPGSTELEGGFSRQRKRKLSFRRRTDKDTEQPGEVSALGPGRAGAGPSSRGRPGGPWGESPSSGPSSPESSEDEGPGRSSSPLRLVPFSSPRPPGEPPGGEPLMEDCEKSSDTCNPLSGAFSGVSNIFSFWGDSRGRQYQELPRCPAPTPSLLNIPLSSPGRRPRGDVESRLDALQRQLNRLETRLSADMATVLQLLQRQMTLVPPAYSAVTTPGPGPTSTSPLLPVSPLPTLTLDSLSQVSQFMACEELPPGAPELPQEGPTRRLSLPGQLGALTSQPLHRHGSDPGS

| Compound | hERG current change (%, negative = inhibition) at 10uM |
| --- | --- |
| CCCCn1c(O)c(N=NC(=O)c2ccccc2NS(=O)(=O)c2cccs2)c2ccccc21 | -2.54% |
| O=C(O/N=C(/c1ccccc1)c1ccncc1)c1ccccc1[N+](=O)[O-] | -14% |
| Cl.O=C(COc1ccc(Cl)cc1)N(c1ccc(Cl)cc1)C1CN2CCC1CC2 (stereo not shown) | -65.1% |
| CC(C)CNS(=O)(=O)c1ccc(CCC(=O)N2CCN(Cc3ccc4c(c3)OCO4)CC2)cc1 | -54.4% |
| COc1ccc(S(=O)(=O)n2ccc(-c3ccc(OCCN(C)c4ccccn4)cc3)n2)cc1 | 11.4% |
| COC(=O)c1ccc(CN2C(=O)c3ccccc3C2=O)cc1 | 8.01% |
| CS(=O)(=O)c1nc(S(=O)(=O)c2ccc(Cl)cc2)c(NCCN2CCOCC2)s1 | -31.6% |
| CCOc1ccccc1CNc1nc2nc3c(c(=O)n2[nH]1)CCC3 | 19.6% |
| O=C(CSc1nc(=O)n2ccccc2n1)N1CCCc2ccccc21 | -16.8% |
| CC[n+]1c(/C=C/c2ccc(N(C)C)cc2)ccc2ccccc21.[I-] | -72.9% |
| O=S(=O)(Nc1ccc(N2CCOCC2)cc1)c1cc(Cl)ccc1Cl | 4.1% |
| Cc1onc(-c2ccccc2)c1NC(=O)N(CCC#N)Cc1ccccc1 | 3.65% |
| O=C(Nc1ccncc1)c1cc2ccccc2cc1O | 5.89% |
| Brc1ccc(-c2nn[nH]n2)cc1 | 11.2% |
| Cc1ccc(NC(=O)CSc2nnc(-c3cccnc3)n2CCN2CCCCC2)cc1 | -69% |
| COc1ccc(OC)c(NC(=O)CSc2nnc(C3CCCCC3)n2N)c1 | -17.4% |
| C=C(Cl)CSC(=S)N(CC)CC | 12.1% |
| CC(C)NC(=O)C1CCN(C2CCN(CC3CC=CCC3)CC2)CC1 (stereo not shown) | -15% |
| Cc1ccc(S(=O)(=O)N2CCN(C(=O)c3ccc(Br)o3)CC2)c(C)c1 | -55% |
| CN1[C@@H]2CC[C@H]1CC(OC(=O)c1c[nH]c3ccccc13)C2.Cl (stereo partly shown) | -48.1% |
| Cc1nn(C(=O)c2ccco2)c(C)c1CN1C(=O)c2ccccc2C1=O | -12.2% |
| Cc1ccc(OCC(=O)N2CCCC(N3CCN(c4ccc(F)cc4)CC3)C2)cc1 (stereo not shown) | -101% |

| Compound | hERG current change (%, negative = inhibition) at 10uM |
| --- | --- |
| O=C(C1=C[C@@H](c2csc3ccccc23)C[C@@H](OCc2ccc(CO)cc2)O1)N1CCOCC1 | -27.5% |
| COc1ccc(C(=O)Nn2cnc3ccccc3c2=O)cc1[N+](=O)[O-] | -4.64% |
| CCOc1ccccc1CNn1cnnc1 | 2.62% |
| COc1ccc(-c2c(NC(=O)c3ccco3)oc3ccc(Cl)cc3c2=O)cc1 | 19.7% |
| CN(Cc1ccccc1)S(=O)(=O)c1ccc(OCC(=O)NCc2ccncc2)cc1 | -53.6% |
| CCCCc1ccc(N/C(N)=N/c2nc(C)cc(C)n2)cc1 | -70.1% |
| CC(C)C(=O)NCCc1nc(-c2ccccc2Cl)no1 | 16.1% |
| CC1(C)Cc2cccc(OCC(=O)N3CCN(c4ccccc4Cl)CC3)c2O1 | -64.3% |
| COC(=O)/C(=C\Nc1ccc(Cl)cc1Cl)NC(=O)c1ccc(OC)cc1 | 5.27% |
| O=C(CCN1CCN(C(c2ccccc2)c2ccccc2)CC1)N/N=C/c1ccc(O)cc1O | -53.1% |
| COc1ccccc1NC(=O)C[n+]1ccccc1C.[Cl-] | 15.3% |
| CSCC(=O)N1CCC(n2nccc2NC(=O)CCc2ccccc2)CC1 | 12.1% |
| COc1cc(/C=N/n2nnnc2N)cc(OC)c1OC | -0.774% |
| CCC(=O)Nc1sc2c(c1C#N)CCCCC2 | 0.0585% |
| Cc1ccc(NC(=Nc2ccc(Br)cc2)N2CCOCC2)cc1C | -63.8% |
| CCOc1ccccc1N1CC(C(=O)N2CCN(Cc3ccc(C#N)cc3)CC2)CC1=O (stereo not shown) | -67.3% |
| O=C(c1ccncc1)N(Cc1ccco1)Cc1cc2ccccc2[nH]c1=O | -43.5% |
| Cc1ccc(C(=O)c2cc([N+](=O)[O-])ccc2N2CCCCC2)cc1C | 6.24% |
| Cc1ccc(C(=O)Nc2cccc(NC(=O)c3ccc(C)cc3)n2)cc1 | 2.01% |
| CSc1ccccc1OC1CCN(Cc2ccccc2)CC1.Cl | -24.3% |
| O=C1C2C3CCCC3=C3CCCC3C2C(=O)N1c1ccccc1 (stereo not shown) | 1.8% |
| CC(C)OCC(O)CN1CCN(CC(O)COc2ccc3c(c2)OCO3)CC1 (stereo not shown) | -33.3% |

| Compound | hERG current change (%, negative = inhibition) at 10uM |
| --- | --- |
| CC(C)(C)[C@H]1C=C(C(=O)NCc2ccccc2)O[C@@H](OCc2ccc(CO)cc2)C1 | -12.9% |
| COc1ccc(CC(=O)N2CCN=C2SCc2ccc([N+](=O)[O-])cc2)cc1 | -52.2% |
| COc1ccc(/C=N/NC2=NCCCCC2)cc1 | -43.7% |
| CN1CCN(C(c2cc3cc4c(cc3[nH]c2=O)OCCO4)c2nnnn2C2CCCC2)CC1 (stereo not shown) | -9.91% |
| O=C(CNC(=S)N(Cc1ccccc1)Cc1ccccc1F)NCCc1ccccc1 | 3.73% |
| CC1CCC2(CC1)NC(=O)N(CC(=O)Nc1ccc3[nH]c(=O)[nH]c3c1)C2=O (stereo not shown) | 0.0265% |
| COC(=O)c1c(C)[nH]c(C(=O)CN(C)CC(=O)Nc2cccc(F)c2)c1C | -22.2% |
| CCN(CC)C(=O)COc1ccc(Br)cc1Cl | -11.8% |
| CCOC(=O)N1CCN(C(=O)Nc2ccc(Cl)cc2)CC1 | -11.4% |
| COc1ccc(/C=N/NC(=O)c2ccn[nH]2)cc1COc1ccc(Cl)cc1 | 2.09% |
| CCCc1nc2ccccc2[nH]1 | 24.6% |
| O=C(Cc1ccccc1)NCc1ccc(-n2cccc2)cc1 | 29.3% |
| Cc1ccc(N2C(=O)c3ccccc3C2(O)c2ncc[nH]2)cc1 (stereo not shown) | 15% |
| OC1(c2ccc(Cl)cc2)CCN(Cc2nc(-c3cnccn3)no2)CC1 | -1.35% |
| COC(=O)c1cn(NC(=O)C2CCC(C(C)(C)C)CC2)c(=O)c2ccccc12 (stereo not shown) | 13.7% |
| COc1cccc(C(=O)N2CCC3(CC2)OCCO3)c1 | 20.3% |
| O=C(NCc1cccs1)C(=O)NCC1OCCCN1S(=O)(=O)c1cccs1 (stereo not shown) | -15.3% |
| COc1ccccc1N1CCN(C(=O)CN2C(=O)C3CCCCC3C2=O)CC1 (stereo not shown) | 22.7% |
| Cn1c(SCc2c(F)cccc2Cl)nc2c(c1=O)SCC2 | 6.6% |
| CC1CCN(CCCOc2ccc(Cl)cc2Br)CC1 | -76.3% |
| Cn1c(=O)n(Cc2ccccc2)c(=O)c2c1nc1n2CCN1Cc1ccco1 | -36.7% |
| CC(=O)OCn1ncc(N2CCOCC2)c(Br)c1=O | 16.5% |

| Compound | hERG current change (%, negative = inhibition) at 10uM |
| --- | --- |
| CC1CCN(C(=O)CSc2nnc(-c3ccncc3)n2C)CC1 | 6.41% |
| COc1ccc2[nH]cc(C(=O)CN3CCCCC3)c2c1 | -8.72% |
| O=C(CN1CCN(Cc2ccc(Cl)cc2)CC1)N/N=C/c1cccs1 | -67.2% |
| CCCn1c(SCC(=O)Nc2nonc2C)nnc1-c1ccoc1C | -8.43% |
| Cc1cc(C)c(CN2CCC(n3nccc3NC(=O)CCOc3ccccc3)CC2)cc1C | -26.1% |
| Cc1ccc(N(CC(O)CN2CCOCC2)S(=O)(=O)c2ccc3ccccc3c2)cc1 (stereo not shown) | -67.4% |
| O=C(Cn1cnc2sc(-c3ccccc3)cc2c1=O)NCc1ccco1 | -3.75% |
| c1ccc(-c2cc3c(nn2)CCc2nonc2-3)cc1 | 0.384% |
| CN1C(=O)OC(C)(CCc2ccccc2)C1(C)O (stereo not shown) | 11.5% |
| Cc1cccc(C(=O)NCC(=O)N2CCN(S(=O)(=O)/C=C/c3ccccc3)CC2)c1 | -18.5% |
| NC(=O)Cn1c(=O)n(CCCC(=O)NC2CCN(Cc3ccccc3)CC2)c(=O)c2ccccc21 | -6.48% |
| CCCOc1ccc(-c2nc(N3CCN(C)CC3)c3ccccc3n2)cc1 | -21.6% |
| COc1ccc(OCCC(=O)OCC(=O)NC(=O)NC2CCCCC2)cc1 | 13.2% |
| CC1CCC(N2CCN(C(=O)COc3ccccc3)CC2)CC1.O=C(O)C(=O)O (stereo not shown) | -31.4% |
| CCOC(=O)c1c(CN2CCCCC2)oc2ccc(OC)cc12.Cl | -58.4% |
| COc1ccc(OC)c(C2=NS(=O)(=O)N(C)C(C(=O)NCc3cccs3)=C2)c1 | -28% |
| Cc1cccc(C)c1NC(=O)/C(C#N)=C/c1ccsc1 | -13.2% |
| Cc1ccccc1N=C1SCCN1C(=O)CN1C(=O)NC2(CCCC2)C1=O | -21.7% |
| Cn1cc([C@@H]2C[C@H]3CN(C4CCCC4)C(=O)[C@]34CCCN24)c(-c2ccccc2)n1 | -18.5% |

From publication PMC4336329 (PLoS ONE, 2015)
